Measurements taken from PubChem BioAssay (NCATS).
Results filed as inconclusive are left out. Activity calls are given as the source filed them. Unless noted, calls come from the whole dose curve; as a rule, active = well fitted curve in either direction with a large enough effect (not every such curve was filed as active); inconclusive = small, poorly fitted or top-dose-only effect, or another doubt; inactive = flat fitted curve, though single readings scatter.

Columns and labels:
[1] = AP1 Signaling Pathway (AID 357); details: ME-180 AP-1-bla reporter, EGF-induced, beta-lactamase ratio, 5 h; at 17.2 µM (top of the series) unless noted;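 note: ME-180 reporter cells stimulated with EGF at its EC50 level; % is set by controls: 0 for no effect and ±100 for the full control effect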
Method in brief: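 Modulation of EGF-driven AP-1 transcription was assessed with a beta-lactamase reporter in ME-180 cells. Compound and EC50 EGF were co-incubated 5 hours at 37 °C before 2.5-hour CCF4 loading at room temperature and dual-emission reading.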

[2] = NFAT Signaling Pathway (AID 444); details: Jurkat NFAT-bla M1, carbachol, beta-lactamase ratio, 5 h; at 17.2 µM (top of the series) unless noted;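 note: carbachol stimulus at about its EC50 of 1 µM final; % is set by controls: 0 for no effect and ±100 for the full control effect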
Method in brief: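 Jurkat cells with NFAT-driven β-lactamase reporter and co-expressed M1 receptor, stimulated with carbachol (final 1 uM, ~EC50), compound titration, 5 h at 37 °C. CCF4 loaded 1 h at RT; 460/530 nm ratio gave %activity and AC50.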

[3] = Stat Signaling Pathway (AID 446);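 note: ME-180 cervical cancer cells given 40 pM IL-6 alongside compound; SIE-controlled beta-lactamase reporter measured as 460/530 nm FRET emission ratio; % is set by controls: 0 for no effect and ±100 for the full control effect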
Method in brief: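 Reporter line: ME-180 cervical carcinoma, SIE-beta-lactamase. Treatment: compound with 40 pM IL-6, 5 hrs, 37 C, in low-serum OPTI-MEM with 10 mM HEPES pH 7.3. Detection: 460/530 nm fluorescence.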

[4] = target: Glucocorticoid receptor (Homo sapiens) (UniProt P04150); test: GR-GFP Redistribution (AID 450;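 active = compounds whose dose series gives a full or clear partial fitted curve of increased nuclear translocation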; note: potency is the fitted concentration of half-maximal effect); details: U2OS GR-GFP nuclear translocation, laser cytometry, 2 h
[5] = target: Glucocorticoid receptor (Homo sapiens) (UniProt P04150); test: GR-EFC Redistribution (AID 451; calls by dose curve; note: potency is the fitted concentration of half-maximal effect); details: CHO-K1 GR-EFC translocation, beta-gal luminescence, 2 h
Method in brief: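 CHO-K1 cells expressing nuclear EA and GR-ED fragments of b-gal; compounds titrated up to 46 uM final, 2 h at 37 C. GR nuclear translocation read as complemented b-gal luminescence after 1 h RT detection.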

[6] = target: Mitogen-activated protein kinase 10 (Mus musculus) (UniProt Q61831); test: JNK3 AlphaScreen Assay (AID 530);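 note: kinase came from lysate of stimulated human HepG2 cells; signal reports phosphorylation of biotinylated GST-cJun 1-79 at Ser73 with 10 µM ATP; % is set by controls: 0 for no effect and ±100 for the full control effect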
Method in brief: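 qHTS format: compounds tested as titrations against IL-1beta/TNF-alpha-activated HepG2 lysate JNK3 with biotin-GST-cJun substrate and 10 uM ATP at room temperature. Loss of anti-phospho-cJun AlphaScreen signal indicates inhibition.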

[7] = target: 3',5'-cyclic-AMP phosphodiesterase 4B (Homo sapiens) (UniProt Q07343); test: qHTS Assay for Inhibitors of PDE-IV (AID 607; active = well fitted activation curve with a large enough effect in the main read-out, with a control signal flat, not every such curve was filed as active; note: % of control where 0% means no effect)
Method in brief: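 Cell-based read-out of cAMP via a modified cyclic nucleotide-gated channel and membrane potential dye (535/590 nm) in HEK293 cells expressing PDE4 endogenously. Compounds tested up to 22.9 uM final; 100 uM RO 20-1724 reference.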

[8] = target: Guanine nucleotide-binding protein G(i) subunit alpha-1 (Homo sapiens) (UniProt P63096); test: qHTS Assay for Inhibitors of RGS12 GoLoco Motif Activity (Green Fluorophore) (AID 879; active = well fitted curve in the direction sought with a large enough effect; an effect the other way counts as inactive or inconclusive;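 note: 0% = labeled peptide with Gαi1 and full inhibition = labeled peptide alone without protein; negative values mean loss of peptide binding seen as reduced polarization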)
Method in brief: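 Fluorescence polarization assay: 50 nM Gαi1 with 10 nM FITC-labeled RGS12 GoLoco peptide in 10 mM Tris pH 7.5, 150 mM NaCl, 0.1 mM GDP, 0.05% NP40, 10 min at room temperature with compound.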

[9] = qHTS Assay for Identification of Small Molecule Agonists for Thrombopoietin (TPO) Signaling Pathway (AID 917; active = well fitted curve in the direction sought with a large enough effect; an effect the other way counts as inactive or inconclusive; note: % is set by controls: 0 for no effect and ±100 for the full control effect)
Method in brief: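 We measured Glycoprotein IIb promoter–luciferase output in IL-3-starved Ba/F3 murine cells expressing the human TPO receptor after 24 hrs at 37 C with compounds and 26 pM TPO.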

[10] = target: Muscarinic acetylcholine receptor M1 (Rattus norvegicus) (UniProt P08482); test: qHTS Assay for Antagonists of Acetylcholine Muscarinic M1 Receptor: Measurement of IP-One Response (AID 944; active = well fitted curve in the direction sought with a large enough effect; an effect the other way counts as inactive or inconclusive; note: nearly all actives have a fitted effect of over 75% in size)
Method in brief: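 Steps: plate transfected CHO-M1 cells overnight; add test compound, 10 min; add carbachol (200 nM, EC80) in stimulation buffer with LiCl; incubate 30 min; add labelled IP1 tracer and anti-IP1 antibody in lysis buffer; read HTRF after 10 min.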

[11] = target: Pyruvate kinase PKM (Homo sapiens) (UniProt P14618); test: qHTS Assay for Activators of Human Muscle Pyruvate Kinase (AID 954; active = well fitted curve in the direction sought with a large enough effect, not every such curve was filed as active;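 note: 0% = uninhibited enzyme and -100% = no enzyme or full thiadiazolimine inhibition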)
Method in brief: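 Human PKM2 activity is measured as ATP generation, detected by luciferase-coupled luminescence. The enzyme (0.1 nM) acts on 0.5 mM PEP and 0.1 mM ADP for 1 h at ambient temperature; data are normalized to uninhibited and full-inhibition wells.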

[12] = target: Alpha-galactosidase (Coffea arabica) (UniProt Q42656); test: Counterscreen for Glucocerebrosidase Inhibitors: qHTS Assay for Coffee Bean alpha-Galactosidase at pH 4.5 (AID 957; active = well fitted curve in the direction sought with a large enough effect; an effect the other way counts as inactive or inconclusive;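 note: plate controls were enzyme alone for no effect and no enzyme for full effect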)
Method in brief: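 AC50 values derive from Hill-equation modeling of concentration-response data, normalized to no-enzyme and full-activity controls. The pH 4.5 citrate assay used 2 nM coffee bean enzyme and 80 uM fluorogenic substrate for 20 min.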

[13] = target: Alpha-galactosidase A (Homo sapiens) (UniProt P06280); test: Counterscreen for Glucocerebrosidase Inhibitors: qHTS Assay for Human alpha-Galactosidase at pH 4.5 (AID 992; active = well fitted curve in the direction sought with a large enough effect; an effect the other way counts as inactive or inconclusive; note: 0% is about no effect)
Method in brief: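 Quantitative HTS: compounds tested from 0.7 nM up to 77 uM against 2 nM enzyme with 80 uM 4-MU alpha-D-galactopyranoside. The 20 min room-temperature reaction is stopped with 1M NaOH/1M glycine, pH 10.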

[14] = target: alpha-glucosidase (Oryza sativa, rice) (UniProt Q653V4); test: Counterscreen for Glucocerebrosidase Inhibitors: qHTS Assay for Rice alpha-Glucosidase at pH 5.0 (AID 997; active = well fitted curve in the direction sought with a large enough effect; an effect the other way counts as inactive or inconclusive;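 note: 0% = full activity with enzyme and -100% = basal without enzyme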)
Method in brief: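 Rice alpha-glucosidase (4 nM final) with 400 uM 4-methylumbelliferyl-alpha-D-glucopyranoside in citrate buffer pH 5.0, 20 min at room temperature, stopped at pH 10; fluorescence 365/440 nm, compounds 0.7 nM–77 uM, AC50 from Hill fits.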

[15] = target: Alpha-galactosidase (Coffea arabica) (UniProt Q42656); test: Counterscreen for Glucocerebrosidase Inhibitors: qHTS Assay for Coffee Bean alpha-Galactosidase at pH 5.9 (AID 998; active = well fitted curve in the direction sought with a large enough effect; an effect the other way counts as inactive or inconclusive;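 note: plate controls were uninhibited enzyme for no effect and no-enzyme basal signal for full effect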)
Method in brief: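 Green coffee bean enzyme (2 nM) with 4-methylumbelliferyl alpha-D-galactopyranoside (80 uM) in 50 mM citric acid, 0.005% Tween-20, pH 5.9, 20 min at room temperature; compounds 0.7 nM–77 uM. Stopped at pH 10, fluorescence Ex365/Em440; Hill-fit AC50.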

Chain of Glucocorticoid receptor (Homo sapiens) (P04150 whole entry, looked up, the tested form may be a part): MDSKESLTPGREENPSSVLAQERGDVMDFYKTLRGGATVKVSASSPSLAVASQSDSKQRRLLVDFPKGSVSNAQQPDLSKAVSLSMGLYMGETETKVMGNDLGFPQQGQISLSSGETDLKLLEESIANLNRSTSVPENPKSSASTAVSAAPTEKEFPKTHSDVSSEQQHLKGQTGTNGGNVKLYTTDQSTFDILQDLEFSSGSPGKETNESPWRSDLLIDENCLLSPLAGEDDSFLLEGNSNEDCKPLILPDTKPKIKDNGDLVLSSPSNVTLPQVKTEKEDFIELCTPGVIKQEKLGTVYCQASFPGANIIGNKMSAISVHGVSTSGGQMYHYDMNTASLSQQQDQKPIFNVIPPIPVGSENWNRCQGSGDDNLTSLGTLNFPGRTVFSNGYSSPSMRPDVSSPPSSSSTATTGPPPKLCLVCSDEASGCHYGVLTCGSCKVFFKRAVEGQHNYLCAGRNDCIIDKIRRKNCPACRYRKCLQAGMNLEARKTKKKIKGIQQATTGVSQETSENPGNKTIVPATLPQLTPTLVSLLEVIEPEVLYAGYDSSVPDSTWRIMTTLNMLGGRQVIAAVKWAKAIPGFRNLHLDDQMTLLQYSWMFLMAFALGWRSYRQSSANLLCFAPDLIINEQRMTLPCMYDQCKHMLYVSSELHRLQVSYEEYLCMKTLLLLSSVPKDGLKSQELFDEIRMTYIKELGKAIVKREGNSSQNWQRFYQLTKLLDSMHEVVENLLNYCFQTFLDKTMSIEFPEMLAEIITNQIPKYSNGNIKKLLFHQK
Chain of Alpha-galactosidase (Coffea arabica) (Q42656 whole entry, looked up): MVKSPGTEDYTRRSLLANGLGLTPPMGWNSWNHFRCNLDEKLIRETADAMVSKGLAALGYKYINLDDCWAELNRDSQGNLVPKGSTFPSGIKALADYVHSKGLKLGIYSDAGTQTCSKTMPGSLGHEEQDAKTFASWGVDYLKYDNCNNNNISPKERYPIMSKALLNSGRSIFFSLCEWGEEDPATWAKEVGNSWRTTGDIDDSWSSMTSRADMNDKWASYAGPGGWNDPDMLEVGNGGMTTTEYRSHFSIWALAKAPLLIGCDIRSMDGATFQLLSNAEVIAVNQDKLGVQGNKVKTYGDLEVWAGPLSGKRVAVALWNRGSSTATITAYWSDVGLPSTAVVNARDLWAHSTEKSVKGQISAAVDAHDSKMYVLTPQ
Chain of 3',5'-cyclic-AMP phosphodiesterase 4B (Homo sapiens) (Q07343 whole entry, looked up): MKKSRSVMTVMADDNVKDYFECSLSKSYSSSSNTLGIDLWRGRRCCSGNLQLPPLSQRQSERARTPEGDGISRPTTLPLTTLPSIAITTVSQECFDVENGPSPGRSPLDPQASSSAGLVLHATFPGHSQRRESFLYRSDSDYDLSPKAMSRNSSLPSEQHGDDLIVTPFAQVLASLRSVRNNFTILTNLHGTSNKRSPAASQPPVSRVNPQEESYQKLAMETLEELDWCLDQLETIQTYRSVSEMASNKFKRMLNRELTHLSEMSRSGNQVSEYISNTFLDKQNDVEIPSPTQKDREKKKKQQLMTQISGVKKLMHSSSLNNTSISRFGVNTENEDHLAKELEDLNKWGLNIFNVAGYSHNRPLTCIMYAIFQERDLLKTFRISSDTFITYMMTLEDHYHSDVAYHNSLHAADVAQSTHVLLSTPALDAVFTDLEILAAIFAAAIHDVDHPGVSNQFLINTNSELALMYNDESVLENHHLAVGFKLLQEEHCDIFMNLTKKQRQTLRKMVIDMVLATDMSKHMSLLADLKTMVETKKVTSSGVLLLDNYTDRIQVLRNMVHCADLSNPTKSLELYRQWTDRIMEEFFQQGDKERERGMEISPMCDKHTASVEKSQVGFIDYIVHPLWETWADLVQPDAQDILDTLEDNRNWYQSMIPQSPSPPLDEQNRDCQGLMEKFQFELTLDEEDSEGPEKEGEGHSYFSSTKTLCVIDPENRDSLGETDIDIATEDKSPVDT
Chain of Muscarinic acetylcholine receptor M1 (Rattus norvegicus) (P08482 whole entry, looked up): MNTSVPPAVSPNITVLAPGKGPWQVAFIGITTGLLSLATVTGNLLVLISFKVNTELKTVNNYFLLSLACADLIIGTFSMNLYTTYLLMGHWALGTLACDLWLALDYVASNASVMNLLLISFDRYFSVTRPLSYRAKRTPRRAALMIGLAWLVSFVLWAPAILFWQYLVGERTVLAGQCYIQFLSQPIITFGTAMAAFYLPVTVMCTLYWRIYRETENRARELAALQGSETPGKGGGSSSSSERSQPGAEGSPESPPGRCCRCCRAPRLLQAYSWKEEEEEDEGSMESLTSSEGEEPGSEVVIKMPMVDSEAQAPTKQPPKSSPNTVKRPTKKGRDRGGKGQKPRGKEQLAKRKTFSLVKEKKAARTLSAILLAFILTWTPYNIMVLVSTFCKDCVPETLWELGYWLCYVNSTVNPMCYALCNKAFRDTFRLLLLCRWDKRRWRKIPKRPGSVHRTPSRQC
Chain of Alpha-galactosidase A (Homo sapiens) (P06280 whole entry, looked up): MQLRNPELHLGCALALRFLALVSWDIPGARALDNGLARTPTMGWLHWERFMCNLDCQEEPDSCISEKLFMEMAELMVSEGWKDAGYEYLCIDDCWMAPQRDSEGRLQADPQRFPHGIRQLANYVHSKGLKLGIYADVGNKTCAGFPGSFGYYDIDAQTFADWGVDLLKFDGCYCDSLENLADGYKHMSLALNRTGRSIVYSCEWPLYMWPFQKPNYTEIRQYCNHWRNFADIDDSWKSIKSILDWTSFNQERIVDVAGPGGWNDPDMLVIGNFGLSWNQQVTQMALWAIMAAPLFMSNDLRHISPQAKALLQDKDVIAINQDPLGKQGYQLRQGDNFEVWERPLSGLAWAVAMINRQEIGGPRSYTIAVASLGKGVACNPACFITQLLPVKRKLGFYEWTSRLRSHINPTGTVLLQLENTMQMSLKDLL
Chain of Pyruvate kinase PKM (Homo sapiens) (P14618 whole entry, looked up): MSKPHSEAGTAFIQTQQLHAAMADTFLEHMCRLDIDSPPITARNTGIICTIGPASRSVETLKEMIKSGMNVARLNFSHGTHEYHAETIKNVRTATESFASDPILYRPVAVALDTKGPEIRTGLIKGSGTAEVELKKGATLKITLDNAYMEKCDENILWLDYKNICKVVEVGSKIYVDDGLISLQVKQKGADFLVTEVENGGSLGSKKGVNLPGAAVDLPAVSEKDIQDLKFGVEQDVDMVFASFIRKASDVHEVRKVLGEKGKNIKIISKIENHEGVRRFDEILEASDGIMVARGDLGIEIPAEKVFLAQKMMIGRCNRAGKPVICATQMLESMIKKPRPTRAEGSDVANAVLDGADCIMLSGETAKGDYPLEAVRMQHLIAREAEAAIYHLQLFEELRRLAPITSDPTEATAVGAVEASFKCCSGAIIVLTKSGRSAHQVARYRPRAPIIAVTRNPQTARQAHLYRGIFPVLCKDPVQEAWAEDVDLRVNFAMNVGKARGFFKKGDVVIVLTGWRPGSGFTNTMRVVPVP
Chain of Guanine nucleotide-binding protein G(i) subunit alpha-1 (Homo sapiens) (P63096 whole entry, looked up): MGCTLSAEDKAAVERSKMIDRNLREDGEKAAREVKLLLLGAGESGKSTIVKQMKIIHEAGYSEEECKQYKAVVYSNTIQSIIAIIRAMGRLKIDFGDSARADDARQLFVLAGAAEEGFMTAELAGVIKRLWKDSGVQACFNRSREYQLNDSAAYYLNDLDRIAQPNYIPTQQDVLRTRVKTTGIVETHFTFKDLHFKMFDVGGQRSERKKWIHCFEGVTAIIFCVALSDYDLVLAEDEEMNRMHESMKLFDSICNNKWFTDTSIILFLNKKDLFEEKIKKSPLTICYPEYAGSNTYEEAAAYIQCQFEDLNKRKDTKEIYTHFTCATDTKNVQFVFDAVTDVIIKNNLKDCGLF

CCCc1nc2ccccc2c(=O)n1-c1ccccc1OC
inactive: activity change, negative = inhibition [1] -13.4% | activity change, negative = inhibition [2] 1.18% | outcome [3] | Potency [4] > 20.6 µM

C[C@H]1CCCC(=O)CCCCCc2cc(O)cc(O)c2C(=O)O1
inactive: activity change, negative = inhibition [1] -29.6% | activity change, negative = inhibition [2] 22.4% | outcome [3] | Potency [4] > 20.6 µM

Cc1ccc(-n2c(O)c(C=NCCN3CCOCC3)c(=O)[nH]c2=O)cc1
inactive: activity change, negative = inhibition [1] 6.04% | activity change, negative = inhibition [2] 13.7% | outcome [3] | Potency [4] > 20.6 µM

CC(=O)OC1(c2ccc(C)cc2)CN2CCC1c1ccccc12 (stereo not given)
inactive: activity change, negative = inhibition [1] 7.68% | activity change, negative = inhibition [2] -10.3% | outcome [3] | Potency [4] > 20.6 µM

CCn1c(O)c(C(=O)CC2NCCc3ccccc32)c(=O)n(CC)c1=S (stereo not given)
inactive: activity change, negative = inhibition [1] 5.38% | activity change, negative = inhibition [2] 22.3% | outcome [3] | Potency [4] > 20.6 µM

CC(=O)C1(c2ccccc2)CCNCC1
inactive: activity change, negative = inhibition [1] 6.36% | activity change, negative = inhibition [2] -17.3% | outcome [3] | Potency [4] > 20.6 µM

CN1CCc2nc(SCC(=O)OC(C)(C)C)c(C#N)cc2C1
inactive: activity change, negative = inhibition [1] -5.69% | activity change, negative = inhibition [2] -15.8% | outcome [3] | Potency [4] > 20.6 µM

O=c1[nH]c(=O)n(Cc2ccco2)c(O)c1C=NCCCn1ccnc1
inactive: activity change, negative = inhibition [1] 10% | activity change, negative = inhibition [2] -8.42% | outcome [3] | Potency [4] > 20.6 µM

CC(C)OC(=O)c1c(N)n(Cc2ccco2)c2nc3ccccc3nc12
inactive: activity change, negative = inhibition [1] -15.7% | activity change, negative = inhibition [2] 17.6% | outcome [3] | Potency [4] > 20.6 µM

COc1cccc(-n2c(O)c(C=NCCN3CCOCC3)c(=O)[nH]c2=O)c1
inactive: activity change, negative = inhibition [1] 0.139% | activity change, negative = inhibition [2] 11% | outcome [3] | Potency [4] > 20.6 µM

OCCOCC#CCN1CCOCC1
inactive: activity change, negative = inhibition [1] 12.1% | activity change, negative = inhibition [2] -4.14% | outcome [3] | Potency [4] > 20.6 µM

CNc1ccc2oc(C[C@@H]3O[C@@]4(CC[C@H]3C)O[C@@H]([C@@H](C)C(=O)c3ccc[nH]3)[C@@H](C)C[C@H]4C)nc2c1C(=O)O
active: activity change, negative = inhibition [2] 90.4% [activator] [at 38 µM]
inactive: activity change, negative = inhibition [1] 6.83% [at 38 µM] | outcome [3] | Potency [4] > 46 µM | Potency [5] > 46 µM | outcome [6] | outcome [7]

C[C@@H](Cc1ccc2c(c1)OC(C(=O)O)(C(=O)O)O2)NC[C@H](O)c1cccc(Cl)c1
inactive: activity change, negative = inhibition [1] -9.81% [at 38 µM] | activity change, negative = inhibition [2] 14.6% [at 38 µM] | Potency [4] > 46 µM | Potency [5] > 46 µM | outcome [6] | outcome [7] | Potency [8] | outcome [9] | Potency [10] | outcome [11] | outcome [12] | outcome [13] | outcome [14] | outcome [15]
